Results on 11 molecules are retold here after PubChem BioAssay (NCI).

Holding throughout (assay): NCI-60 one-dose screen, 48 h (100 = growth as untreated, 0 = no growth, -100 = all killed)
Common to all, as to conditions: 10 µM unless noted

Test [1] relates to DU-145 prostate.
For test [2], the system named is K-562 leukemia.
The test system of test [3] is MALME-3M melanoma.
The test system of test [4] is MDA-MB-231 breast.
Test [5] deals with RXF 393 renal.
In test [6] the test system is SF-268 CNS.
Test [7] concerns SF-295 CNS.
Test [8] concerns SF-539 CNS.
The subject of test [9] is UACC-257 melanoma.
The subject of test [10] is M14 melanoma.

“And” between values parts separate entries of the source, which are not always exact repeats. Equal entries are not always repeated. The panel holds about 83,000 compounds, 20% with a hit somewhere; the sample as a whole holds those more often.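 Note: values are percent growth. 100 is the growth of untreated cells, values between 100 and 0 indicate rising inhibition; between -100 and 0 indicates cell death.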 Values without a mark were called inactive. The source made the active and inactive calls. How the source made its calls: active means growth percent below 10; inactive means the rest.

Take `O=C(O)C(O)c1ccc(Cl)cc1` (stereo not given): the growth in [1] is 112% and 109%; in test [2], 118%; in test [3] it was 110% and 102%; in test [4], 96.8% and 119%; in test [5], 88.5% and 122%; in test [6], 110% and 101%. Moreover, the growth in test [7] was 101% and 116%; in [8] it was 97.5% and 118%; in test [9], 109% and 91.8%; in test [10], 99.9% and 104%.

Regarding `CCOC(=O)P(=O)(OCC)OCC`, the growth in test [1] was 115%; in test [2] it was 121%; in test [3], 122%; in test [4] it was 110%; in test [5] it was 115%; in test [6], 104%. Besides, the growth in [7] was 126%; in test [8] it was 106%; in [9], 102%; in [10], 116%.

Turning to `C[C@]12CC[C@H]3[C@@H](C[C@@H]4SC(Nc5cccc(F)c5)=N[C@@]45CC(=O)CC[C@]35C)[C@@H]1CCC2=O`, the growth in test [1] was 17.2%; in [2], -0.515% (active); in test [3], 22.8%; in test [4] it was 38.2%; in test [5], -28.4% (active); in [6], 55.7%. In addition, the growth in test [7] was -18.8% (active); in test [8], -5.93% (active); in [9], 73%; in [10], 44.8%.

As for `S=P(SP(=S)(c1ccccc1)c1ccccc1)(c1ccccc1)c1ccccc1`, the growth was 106% in [1]; 97% in [2]; 96.5% in test [3]; 94.1% in test [4]; 97.1% in [5]; 95.8% in [6]. Also, the growth in test [7] is 92.5%; in test [8], 103%; in [9], 104%; in test [10], 101%.

As for `N#CC(NC(=O)CCl)=C(Cl)Cl`, the growth in [1] is 44.1%; in [2], -23.6% (active); in test [3] it was -79.1% (active); in [4] it was 1.44% (active); in test [5], -78% (active); in test [6], 28.9%. In addition, the growth is 89.9% in [7], 5.84% (active) in test [8], 3.34% (active) in [9] and -91.1% (active) in test [10].

Regarding `N#CCCc1ccccc1`, the growth in [1] was 119%; in test [2], 108%; in test [3] it was 113%; in [4] it was 107%; in [5] it was 114%; in test [6] it was 106%. Further, the growth was 108% in test [7], 96.2% in test [8], 95% in test [9] and 106% in test [10].

Turning to `CCCCn1c(=O)c(C(=O)NCc2ccccc2Cl)c(O)c2ccccc21`, the growth in [1] was 84.6%; in [2] it was 42.3%; in test [3], 98%; in [4], 88.7%; in test [5], 87.7%; in test [6], 80.8%. Moreover, the growth in test [7] is 51.8%; in test [8] it was 97.4%; in test [9], 80.9%; in test [10] it was 59.4%.

As to `Cc1ccccc1-n1c(/C=C\c2ccccn2)nc2ccccc2c1=O`, the growth was 21.3% in test [1]; 23.8% in test [2]; 59.5% in [3]; 77.1% in [4]; 7.42% (active) in test [5]; 61.7% in [6]. Besides, the growth is 74.4% in [7], 82.8% in test [8], 81.8% in test [9] and 64.9% in test [10].

As for `CC[C@H](C)[C@H](NC(=O)CN(C)C)C(=O)N(C)[C@H](C[C@@H](OC(C)=O)c1nc(C(=O)NC23CC(C(=O)OC)(C2)C3)cs1)C(C)C`, the growth was 9.21% (active) in test [1]; 9.47% (active) in test [2]; 50.9% in test [3]; 1.51% (active) in test [4]; 8.43% (active) in test [5]; 21.8% in [6]. Also, the growth in test [7] was 13.8%; in test [8] it was -8.6% (active); in test [9], 46.8%; in test [10] it was -8.54% (active).

As to `Cc1ccc(N2CCN(CCC#N)CC2)cc1`, the growth was 101% in test [1]; 110% in test [2]; 70.1% in [3]; 107% in test [4]; 88% in [5]; 105% in test [6]. Moreover, the growth in test [7] was 105%; in [8], 79.1%; in test [9], 84.5%; in [10], 98.6%.

As for `CN1CCc2cc3c(cc2C1O)OCO3` (stereo not given), the growth in test [1] is 101% and 103%; in [2], 96.7%; in test [3], 31% and 88.7%; in test [4], 97.6% and 111%; in [5], 87.8% and 114%; in test [6], 83.2% and 101%. For the same molecule, the growth in [7] is 86.7% and 94.8%; in test [8], 33.5% and 93%; in test [9], 99.2% and 111%; in test [10], 102% and 99%.
